Each structure is given as a SMILES string. Compounds without any hit were thinned out: in the full panel of roughly 79,000, 15% have a hit. Values without a mark were called inactive. Active and inactive are the calls of the source. Cut-off read from the data, not from the text of the source: active = growth inhibition above about 70%; inactive = the rest.

The nature of assay [1]: NCI Yeast Anticancer Drug Screen. Data for the rad50 strain (AID 155).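 Note: 0% = growth of vehicle-only cultures of the same strain.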 The settings on record: S. cerevisiae rad50 strain growth inhibition; at 50.0 µM; active compounds read high. The gist of the method: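 Readout: growth inhibition relative to vehicle-treated cultures. Compound exposure was carried out in a genetically defined yeast strain deficient in DNA damage repair.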
A short description of assay [2]: NCI Yeast Anticancer Drug Screen. Data for the mec2-1 strain (AID 157). Conditions: S. cerevisiae mec2-1 strain, at 50.0 µM, active compounds read high. The gist of the method: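 Each compound was tested on mec2-1 yeast, a strain altered in DNA damage repair or cell cycle control. Growth inhibition is reported relative to vehicle.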
Assay [3] can be described thus: NCI Yeast Anticancer Drug Screen. Data for the sgs1 mgt1 strain (AID 161).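 Note: 0% = growth of cultures given vehicle only.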 The settings on record: S. cerevisiae sgs1 mgt1 strain, at 50.0 µM, active compounds read high. The gist of the method:
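Read-out: growth inhibition vs vehicle controls. Cells: mutant yeast strain deficient in DNA damage repair.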

Assay [4] can be described thus: NCI Yeast Anticancer Drug Screen. Data for the cln2 rad14 strain (AID 165).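 Note: 0% = growth equal to vehicle treated cultures.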 Conditions: S. cerevisiae cln2 rad14 strain, at 50.0 µM, active compounds read high. The gist of the method:
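Test compounds were added to cln2 rad14 yeast cultures; inhibition of growth was then determined by comparison with vehicle treatment.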

Assay [5] in a line: NCI Yeast Anticancer Drug Screen. Data for the bub3 strain (AID 167). Conditions: S. cerevisiae bub3 mutant strain, at 50.0 µM, active compounds read high. The gist of the method:
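Readout: yeast growth inhibition, expressed relative to vehicle-only wells. The test organism is a mutant strain from a panel with lesions in DNA repair or checkpoint genes.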

A short description of assay [6]: NCI Yeast Anticancer Drug Screen. Data for the mlh1 rad18 strain (AID 175). Conditions: S. cerevisiae mlh1 rad18 strain growth inhibition; at 50.0 µM; active compounds read high. The gist of the method:
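Inhibition values reflect reduced growth of mutant yeast versus vehicle-treated controls following compound exposure; the mutations affect DNA damage repair.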

For `O=C(CCCC(=O)N/N=C/c1ccc(I)cc1)N/N=C\c1ccc(I)cc1`, the growth inhibition in assay [1] was 29.9%; in assay [2] it was 9%; in assay [3], 25.2%; in assay [4] it was 25.1%; in assay [5], -1.05%; in assay [6] it was 17.7%.
With `CCO/C=C1/N=C(c2cc([N+](=O)[O-])cc([N+](=O)[O-])c2C)OC1=O`, the growth inhibition in assay [1] is 10.6%; in assay [2], 6.85%; in assay [3], -6.45%; in assay [4], -58.2%; in assay [5], -35%; in assay [6] it was 15.1%.
Take `CCOC(=O)c1nc2ccc(C(F)(F)F)cc2[nH]c1=O`: the growth inhibition in assay [1] is -23.9%; in assay [2] it was -14.2%; in assay [3], -17.4%; in assay [4] it was -47.2%; in assay [5], -11.8%; in assay [6], -10%.
Regarding `O=C(O)/C(=C(\CO)c1ccccc1)c1ccccc1`, the growth inhibition in assay [1] is 7.15%; in assay [2], 9.25%; in assay [3], 11%; in assay [4], 24.4%; in assay [5] it was 3.25%; in assay [6] it was 26.7%.
As to `COc1cc(C2SCC(=O)N2c2ccc(-n3c(-c4ccccc4)nc4ccccc4c3=O)cc2)cc(OC)c1OC` (stereo not given), the growth inhibition is -17.3% in assay [1]; -8.85% in assay [2]; -4.4% in assay [3]; -7.8% in assay [4]; 8.05% in assay [5]; 4.5% in assay [6].
`CC(C)N(C(=O)C12C3C4C5(C#N)C3C1(C#N)C5C42C#N)C(C)C` (stereo not given): the growth inhibition in assay [1] is -10.4%; in assay [2] it was -9.9%; in assay [3], -21.8%; in assay [4], 1.5%; in assay [5], -0.7%; in assay [6] it was -27.4%.
With `C/C(C=C(C#N)C#N)=C\c1ccccc1`, the growth inhibition in assay [1] was 25.3%; in assay [2], 11.3%; in assay [3], -5.7%; in assay [4] it was 14.2%; in assay [5] it was 36.9%; in assay [6] it was 17.6%.
As for `C=CCNC(=O)CC(C)(C)C`, the growth inhibition in assay [1] was 25.6%; in assay [2], 12.3%; in assay [3], 0.35%; in assay [4] it was 9.3%; in assay [5], 23.9%; in assay [6], 20.2%.
Consider `Cc1cn(C2CC(O)C(CO)O2)c(=O)nc1NCc1cccs1` (stereo not given), for which the growth inhibition is 0.8% in assay [1]; 2% in assay [2]; -8.55% in assay [3]; -9.15% in assay [4]; -4.55% in assay [5]; 2.95% in assay [6].
Turning to `CCCc1c(C(=O)OCC)[nH]c(C(=O)CCC(=O)c2[nH]c(C(=O)OCC)c(CCC)c2C(=O)OCC)c1C(=O)OCC`, the growth inhibition is 20.2% in assay [1]; -13.5% in assay [2]; -10.9% in assay [3]; -19.4% in assay [4]; -15.7% in assay [5]; 2.35% in assay [6].
As for `C[N+]1(CCC(/C=C/c2ccc([N+](=O)[O-])cc2)=N\O)CCOCC1`, the growth inhibition in assay [1] was 17.3%; in assay [2] it was -0.9%; in assay [3], 14.8%; in assay [4], -6.55%; in assay [5], 1.05%; in assay [6], 46.5%.
On to `Cc1ccc(C(=O)N2CCCCC2)cc1N=NN(C)C`, for which the growth inhibition in assay [1] is 0.05%; in assay [2], -25.5%; in assay [3], -25.6%; in assay [4], 14.3%; in assay [5], -17.6%; in assay [6] it was -21.1%.
As for `Brc1ccc(N=C2NN=CC2(c2ccccc2)c2ccccc2)cc1`, the growth inhibition in assay [1] is 25.6%; in assay [2], 1.75%; in assay [3] it was 6.75%; in assay [4] it was 4.85%; in assay [5] it was 19.6%; in assay [6], -1.15%.
Consider `Cc1ccc(S(=O)(=O)N/N=c2/sc3ccccc3n2C)cc1`, for which the growth inhibition in assay [1] was -35%; in assay [2], -19.1%; in assay [3], -33.5%; in assay [4], -7.85%; in assay [5] it was -8.2%; in assay [6] it was -22.3%.
With `ClCCCOCc1ccccc1`, the growth inhibition in assay [1] was 8.2%; in assay [2], -13.2%; in assay [3], 3.65%; in assay [4], 16.4%; in assay [5], 11.9%; in assay [6], 6.3%.
For the compound `CNCC(N)=O`, the growth inhibition in assay [1] is -0.05%; in assay [2], 5.95%; in assay [3], 15.3%; in assay [4] it was -2.95%; in assay [5], -2.4%; in assay [6], 33%.
For `Nc1ccc(-c2c[nH]c(=O)c([N+](=O)[O-])c2)cc1`, the growth inhibition was 3.5% in assay [1]; -6.05% in assay [2]; -1.35% in assay [3]; -28.5% in assay [4]; 3.5% in assay [5]; -6.4% in assay [6].
For `C(=N\NC1=NCCCN1)/c1ccc2ccccc2c1`, the growth inhibition in assay [1] was 4.45%; in assay [2], 1.65%; in assay [3] it was -13.8%; in assay [4], -28.4%; in assay [5] it was 0.05%; in assay [6], 1.15%.
For the compound `CN(C)c1ccc(/C=N/N=C2\C(=O)Nc3c(Cl)cc(Cl)cc32)cc1`, the growth inhibition in assay [1] was 25.2%; in assay [2], -0.25%; in assay [3], 56.8%; in assay [4], 43.1%; in assay [5], 43.5%; in assay [6] it was 78.8% (active).
As for `CN=NNc1ccccc1`, the growth inhibition in assay [1] is -1.4%; in assay [2] it was 6.75%; in assay [3], -6.45%; in assay [4] it was -29.2%; in assay [5], 14.8%; in assay [6], -6.4%.

The values above are taken from PubChem BioAssay (NCI).
